Experiment [1] addresses Estrogen receptor (Homo sapiens) (UniProt P03372). Briefly: OT_ERa_GFPERaERE_0480: Odyssey Thera (OT) 8-hour HeLa Transcription Induction Assay for Estrogen Receptor (AID 2283381; active = hit-call score of the fitted dose curve at least 0.9, where 1 is the maximum; inactive = score below 0.9). A digest of the protocol:
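Fluorescence microscopy with high-content image analysis measures ERE-driven GFP induction in HeLa cells at 8 h post-dose. Increases fitted against DMSO baseline.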

Experiment [2] shares this target. Nature of the experiment: OT_ERa_GFPERaERE_0120: Odyssey Thera (OT) 2-hour HeLa Transcription Induction Assay for Estrogen Receptor (AID 2283382). A digest of the protocol:
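Fluorescence-microscopy images of the GFP-ERα/ERE reporter, scored by high-content image algorithms, give the readout. HeLa exposure lasted 2 h, and only signal increase over DMSO was fitted.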

Experiment [3] has as its target Retinoic acid receptor RXR-alpha (Homo sapiens) (UniProt P19793). Briefly: OT_NURR1_NURR1RXRa_0480: Odyssey Thera (OT) 8-hour HEK293T Protein Complementation Assay for Nurr1/retinoid X receptor (RXR) (AID 2283385). A digest of the protocol: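 Interaction of Nurr1 with RXRα read as reconstituted reporter fluorescence in a HEK293T fragment-complementation system, 8 h post-treatment; increase over DMSO baseline analysed.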

Experiment [4] concerns the target Peroxisome proliferator-activated receptor gamma (Homo sapiens) (UniProt P37231). Nature of the experiment: OT_PPARg_PPARgSRC1_0480: Odyssey Thera (OT) 8-hour Protein-Complementation Assay for Peroxisome Proliferator-activated Receptor Gamma / SRC-1 Co-activator (AID 2283387).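 Also: nuclear to cytoplasmic split Venus YFP fluorescence ratio reporting PPARg SRC-1 interaction.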 A digest of the protocol:
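Protein-fragment complementation in HEK293T: Venus YFP halves (residues 1-158, 159-239, mutated to IFP1/IFP2) fused to PPARg/SRC-1. 8 h exposure; N/C ratio at 488 nm; DMSO negative control.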

The target is the same in experiment [5]. Nature of the experiment: OT_PPARg_PPARgSRC1_1440: Odyssey Thera (OT) 24-hour Protein-Complementation Assay for Peroxisome Proliferator-activated Receptor Gamma/ SRC-1 Co-activator (AID 2283388).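 Also: nuclear to cytoplasmic ratio of reconstituted Venus YFP fluorescence in fixed imaged cells.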 A digest of the protocol:
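Protein-fragment complementation between PPARg and coactivator SRC-1 was measured by fluorescence imaging in transiently transfected HEK293T cells after 24 h treatment. Signal was quantified as N/C ratio in the 488 nm channel, with DMSO as negative control.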

Experiment [6] in a line: CEETOX_H295R_11DCORT: CeeTox H295R High-throughput Steroidogenesis Assay for 11-Deoxycortisol (11DCORT) (AID 2283432; active = hit-call score of the fitted dose curve at least 0.9, where 1 is the maximum; inactive = score below 0.9;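 as to AC50: human adrenal H295R cells prestimulated with 10 µM forskolin for 48 h; 11-deoxycortisol secreted into the medium measured by LC-MS/MS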). The following applies: actives raise or lower the signal. A digest of the protocol: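 Adrenal carcinoma line H295R, run per OECD 456 with minor changes, was forskolin-stimulated (10 uM, 48 h) before a 48 h chemical exposure at 0.1% DMSO. Secreted 11-deoxycortisol was quantified by HPLC-MS/MS.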

Experiment [7] can be described thus: CEETOX_H295R_OHPREG: CeeTox H295R High-throughput Steroidogenesis Assay for OH-Pregnenolone (OHPREG) (AID 2283434; active = hit-call score of the fitted dose curve at least 0.9, where 1 is the maximum; inactive = score below 0.9). The following applies: actives raise or lower the signal. A digest of the protocol:
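H295R, 10 uM forskolin pre-stim 48 h; test chemical 48 h, 0.1% DMSO final. MTBE extraction, reverse-phase C18 HPLC-ESI+ MS/MS of medium. Gain/loss vs DMSO; viability by MTT in same wells.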

Experiment [8] concerns the target Retinoic acid receptor RXR-alpha (Homo sapiens) (UniProt P19793). Nature of the experiment: OT_NURR1_NURR1RXRa_1440: Odyssey Thera (OT) 24-hour HEK293T Protein Complementation Assay for Nurr1/retinoid X receptor (RXR) (AID 2283386). A digest of the protocol: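 Gain in fluorescence, fitted relative to DMSO, reflects Nurr1–RXRα association in HEK293T cells after 24 h dosing. Bait and prey are each linked to a reporter-protein fragment that reassembles on interaction.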

The target of experiment [9] is Bile acid receptor (Homo sapiens) (UniProt Q96RI1). Briefly: OT_FXR_FXRSRC1_0480: Odyssey Thera (OT) 8-hour HEK293T Protein-Complementation Assay for Farnesoid X receptor/SRC-1 Co-activator (AID 2283383). A digest of the protocol: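 Binding of FXR to coactivator SRC-1 was read as fluorescence from a reconstituted split reporter in HEK293T cells, 8 h after chemical addition. Only increases in signal versus DMSO were fit.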
Chain of Bile acid receptor (Homo sapiens) (Q96RI1 whole entry, looked up): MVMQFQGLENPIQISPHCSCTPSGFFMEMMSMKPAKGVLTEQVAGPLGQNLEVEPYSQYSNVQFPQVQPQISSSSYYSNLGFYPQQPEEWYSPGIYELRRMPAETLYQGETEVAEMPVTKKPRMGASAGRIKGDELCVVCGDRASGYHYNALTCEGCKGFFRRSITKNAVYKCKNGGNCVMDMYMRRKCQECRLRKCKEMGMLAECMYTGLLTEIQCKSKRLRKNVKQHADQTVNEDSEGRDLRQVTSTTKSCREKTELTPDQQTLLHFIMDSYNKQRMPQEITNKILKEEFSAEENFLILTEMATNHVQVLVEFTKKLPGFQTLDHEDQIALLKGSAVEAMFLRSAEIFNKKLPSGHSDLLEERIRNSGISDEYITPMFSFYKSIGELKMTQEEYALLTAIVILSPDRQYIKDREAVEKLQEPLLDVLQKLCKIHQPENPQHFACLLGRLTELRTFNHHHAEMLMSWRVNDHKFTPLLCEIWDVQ

Experiment [10] has the same target. Briefly: OT_FXR_FXRSRC1_1440: Odyssey Thera (OT) 24-hour HEK293T Protein-Complementation Assay for Farnesoid X receptor/SRC-1 Co-activator (AID 2283384). A digest of the protocol: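 Protein-fragment complementation: FXR and SRC-1 fused to reporter fragments that reassemble on interaction, read by fluorescence intensity. Human HEK293T cells measured 24 h post-dose; positive-direction fit versus DMSO.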

Each structure is given as a SMILES string. Records with an inconclusive call do not appear. Calls of active or inactive are those of the source. The calls were made as follows, unless noted: active = hit-call score of the fitted dose curve at least 0.9, where 1 is the maximum; inconclusive = response in the unintended direction; inactive = score below 0.9.

This note sets out measurements from PubChem BioAssay (EPA / NIEHS).

The AC50 is the concentration at which the activity in the assay is half-maximal.

Chain of Peroxisome proliferator-activated receptor gamma (Homo sapiens) (P37231 whole entry, looked up, the tested form may be a part): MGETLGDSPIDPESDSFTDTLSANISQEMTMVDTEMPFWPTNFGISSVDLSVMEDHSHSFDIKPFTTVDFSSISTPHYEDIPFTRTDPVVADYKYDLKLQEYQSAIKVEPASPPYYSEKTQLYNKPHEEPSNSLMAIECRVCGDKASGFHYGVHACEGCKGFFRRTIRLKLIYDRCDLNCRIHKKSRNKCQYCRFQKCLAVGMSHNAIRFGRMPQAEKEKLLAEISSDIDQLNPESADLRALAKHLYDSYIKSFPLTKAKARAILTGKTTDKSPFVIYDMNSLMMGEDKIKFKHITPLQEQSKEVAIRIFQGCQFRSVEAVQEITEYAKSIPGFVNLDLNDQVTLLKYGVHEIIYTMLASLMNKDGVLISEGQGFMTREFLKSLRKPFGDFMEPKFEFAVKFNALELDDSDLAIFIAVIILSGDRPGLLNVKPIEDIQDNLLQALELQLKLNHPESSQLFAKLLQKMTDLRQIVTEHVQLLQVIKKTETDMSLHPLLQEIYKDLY
Chain of Estrogen receptor (Homo sapiens) (P03372 whole entry, looked up): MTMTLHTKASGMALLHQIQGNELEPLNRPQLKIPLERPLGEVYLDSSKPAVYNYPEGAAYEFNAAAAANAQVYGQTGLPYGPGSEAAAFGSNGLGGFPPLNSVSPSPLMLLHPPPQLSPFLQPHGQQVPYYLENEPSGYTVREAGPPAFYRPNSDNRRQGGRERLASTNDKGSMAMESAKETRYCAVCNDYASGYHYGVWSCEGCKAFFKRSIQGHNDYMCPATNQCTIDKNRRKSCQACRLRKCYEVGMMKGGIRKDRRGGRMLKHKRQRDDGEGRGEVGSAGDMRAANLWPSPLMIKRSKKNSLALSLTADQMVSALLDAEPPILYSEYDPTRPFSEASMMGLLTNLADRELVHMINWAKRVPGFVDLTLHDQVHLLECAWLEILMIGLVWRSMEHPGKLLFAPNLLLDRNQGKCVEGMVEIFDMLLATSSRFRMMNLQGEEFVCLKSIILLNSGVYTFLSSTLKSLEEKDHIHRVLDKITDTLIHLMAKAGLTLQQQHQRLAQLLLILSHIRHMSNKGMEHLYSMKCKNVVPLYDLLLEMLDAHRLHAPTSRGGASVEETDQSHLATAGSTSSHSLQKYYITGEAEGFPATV
Chain of Retinoic acid receptor RXR-alpha (Homo sapiens) (P19793 whole entry, looked up, the tested form may be a part): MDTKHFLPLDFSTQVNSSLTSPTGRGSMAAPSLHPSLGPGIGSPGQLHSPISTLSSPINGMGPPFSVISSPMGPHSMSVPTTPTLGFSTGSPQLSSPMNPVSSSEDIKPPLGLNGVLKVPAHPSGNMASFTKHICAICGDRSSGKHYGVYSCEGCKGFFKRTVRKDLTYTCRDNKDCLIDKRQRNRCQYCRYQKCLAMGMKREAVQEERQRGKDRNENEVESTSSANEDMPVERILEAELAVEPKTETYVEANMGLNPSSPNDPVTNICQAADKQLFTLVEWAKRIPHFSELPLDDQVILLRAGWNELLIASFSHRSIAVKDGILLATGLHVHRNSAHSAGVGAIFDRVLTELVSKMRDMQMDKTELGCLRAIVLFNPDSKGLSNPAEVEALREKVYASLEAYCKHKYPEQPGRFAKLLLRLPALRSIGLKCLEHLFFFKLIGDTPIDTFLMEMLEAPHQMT

As to `N#CN=C1SCCN1Cc1ccc(Cl)nc1`, the outcome in experiment [1], in [2], in experiment [3], in experiment [4], in [5] and in [6] was inactive. The AC50 in [7] was 50 µM (active).

For `CC1(C)CON(Cc2ccccc2Cl)C1=O`, the compound was classed as inactive in experiment [1], in [2], in experiment [3], in experiment [8], in [4] and in [5]. In addition, the outcome in [7] was inactive.

As for `CC(C)Nc1nc(Cl)nc(NC(C)C)n1`, the result in experiment [1], in experiment [2], in experiment [8], in [4], in [5] and in experiment [7] was inactive.

Turning to `CCCCC(C#N)(Cn1cncn1)c1ccc(Cl)cc1` (configuration not stated), the compound was called inactive in experiment [1], in experiment [2], in [3], in experiment [4] and in [5]. Also, the AC50 in experiment [6] was 51 µM (active); in [7] it was 7.87 µM (active).

Regarding `O=C1C2CC=CCC2C(=O)N1SC(Cl)(Cl)Cl` (configuration not stated), the result in [1], in [2], in [4], in [5] and in [7] was inactive.

Regarding `CCCC(=NOCC)C1=C(O)CC(CC(C)SCC)CC1=O` (configuration not stated), the result in experiment [1], in experiment [2], in experiment [3], in [8], in experiment [4] and in experiment [5] was inactive. Moreover, the outcome in experiment [6] and in [7] was inactive.

Regarding `Cn1c(-c2ccccc2)cc(-c2ccccc2)[n+]1C`, the result in [1], in experiment [2], in experiment [3], in [8], in experiment [4] and in [5] was inactive.

In the case of `CCN(CC)c1nc(C)cc(OP(=S)(OC)OC)n1`, the compound was classed as inactive in experiment [1], in experiment [2], in experiment [3], in experiment [8], in [4] and in [5]. For the same compound, the compound was classed as inactive in experiment [6] and in [7].

As for `Cc1cc(C)nc(Nc2ccccc2)n1`, the call in experiment [1], in experiment [2], in experiment [8], in experiment [4] and in experiment [5] was inactive.

In the case of `Nc1c(Cl)c(F)nc(OCC(=O)O)c1Cl`, the compound was called inactive in [1], in experiment [2], in experiment [8], in experiment [4] and in experiment [5].

Turning to `CCOc1nc(C(Cl)(Cl)Cl)ns1`, the outcome in experiment [1], in experiment [2], in experiment [3], in experiment [8], in [4] and in experiment [5] was inactive. Further, in [7], the compound was classed as inactive.

For `O=c1n(Cl)c(=O)n(Cl)c(=O)n1Cl`, the result in [1], in [2], in experiment [3], in experiment [8], in experiment [4] and in [5] was inactive.

Turning to `CCNP(=S)(OC)O/C(C)=C/C(=O)OC(C)C` (configuration not stated), the compound was called inactive in experiment [1], in experiment [2], in experiment [3], in experiment [8], in experiment [4] and in [5]. Besides, the AC50 in [6] is 65.9 µM (active); in [7], 61.8 µM (active).

With `CC(C)NC(=O)N1CC(=O)N(c2cc(Cl)cc(Cl)c2)C1=O`, the compound was called inactive in [1], in [2], in experiment [4] and in experiment [5]. Moreover, the half-maximal activity concentration (AC50) in experiment [7] is 10.3 µM (active).

With `CN=C=S`, the compound was called inactive in experiment [2], in experiment [9], in [10], in experiment [3], in experiment [8] and in experiment [4]. The compound was classed as inactive in [5].

For `COC(=O)NS(=O)(=O)c1ccc(N)cc1`, the compound was classed as inactive in experiment [1], in experiment [2], in [8], in [4] and in experiment [5].

In the case of `OC(c1ccc(Cl)cc1)(c1ccc(Cl)cc1)C(Cl)(Cl)Cl`, the compound was classed as inactive in experiment [1], in experiment [2], in [4] and in experiment [5].

Turning to `CN/C(=N\[N+](=O)[O-])NCc1cnc(Cl)s1`, the compound was classed as inactive in experiment [1], in experiment [2], in experiment [3], in experiment [8], in experiment [4] and in [5]. The compound was classed as inactive in experiment [7].

For the compound `Nc1cnn(-c2ccccc2)c(=O)c1Cl`, the result in [1], in experiment [2], in experiment [8], in experiment [4], in [5] and in experiment [6] was inactive. Besides, in experiment [7], the outcome was inactive.

Take `CC1(C)CCC(=Cc2ccc(Cl)cc2)C1(O)Cn1cncn1` (configuration not stated): the outcome in experiment [1], in experiment [2], in [8], in experiment [4], in [5] and in experiment [6] was inactive. Besides, the result in [7] was inactive.
